Experimental data taken from PubChem BioAssay (NCI).
Values joined by “and” are separate entries in the source; they are usually repeats but may differ in a detail not shown here. Equal values may be shown once. This is part of a sample that, as a whole, favours compounds with a hit. Of some 83,000 tested, about 20% had one in any assay.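 96-well plates, one dose, 48 hours. Percent growth reported; active if below 10.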 Active and inactive are the calls of the source.

Test system: HL-60(TB) leukemia
Test: NCI-60 one-dose screen, 48 h (100 = growth as untreated, 0 = no growth, -100 = all killed)
Details: 10 µM unless noted

| SMILES | growth |
| --- | --- |
| Cc1nn(-c2ccccc2)c2nc3nc4c(c(N)c3c(-c3ccc(Cl)cc3)c12)CCCC4 | 104% (inactive) |
| CCCc1c(C)c2sc(=O)[nH]c2[nH]c1=O | 101% (inactive) |
| Cc1ccc(S(=O)(=O)Oc2ccc(Br)cc2Br)cc1 | 41.5% (inactive) |
| O=C(Nc1cccc(-n2ccc3c(NC(=O)c4ccccc4)nccc32)c1)c1ccc(N2CCOCC2)c(C(F)(F)F)c1 | -7.22% (active) |
| Cc1ncsc1CCO | 99.9% (inactive) and 89.9% (inactive) |
| CC(=O)N1c2ccccc2NC2=C(C(=O)N(Cc3ccccc3)C2(C)C)C1c1ccco1 (stereo unspecified) | 9.63% (active) |
| CCOC(=O)c1c(NC(=O)c2ccc(C(C)C)cc2)sc2c(CN(C)C)c(O)ccc12 | -34.8% (active) |
| OCCCCCCNc1ncnc2cc(Cl)ccc12 | 88.9% (inactive) |
| Clc1ccc2c(NCCCNCc3ccc4c(c3)OCO4)ccnc2c1 | 76.3% (inactive) |
| COc1cccc(O)c1O | 73.6% (inactive) |
| COC(=O)Nc1nc2ccc(C(=O)c3ccccc3N(C)C3COC3)cc2[nH]1 | 15.6% (inactive) |
| O=C(CSC1CCc2ccccc21)N/N=C/c1ccccc1O (stereo unspecified) | -12% (active) |
| O=C1CSC2=NCCN12 | 106% (inactive) and 86.3% (inactive) |
| CC(=O)N(N=Nc1ccccc1)c1cccc2ccccc12 | 116% (inactive) |
| O=c1[nH]c([C@@H]2CCCN2)nc2c1oc1ccc(Cl)cc12 | 101% (inactive) |
| COc1ccc(Oc2ccccc2NC(=O)CNC(=O)c2cccc3ccccc23)cc1 | -22.8% [5 µM] (active) |
| CCN(CC)CCCNc1ccnc2cc3ccccc3cc12 | 83.7% (inactive) |
| O=C1NN(C(=O)c2ccccc2)C(c2ccc(Cl)c(Cl)c2)=C/C1=C\c1ccccc1[N+](=O)[O-] | 12.7% [6.75 µM] (inactive) |
| CCN(CC)c1ccc(/C=C/C(=O)c2ccc(Nc3nc(Nc4ccccc4)nc(Nc4ccccc4)n3)cc2)cc1 | 45.6% (inactive) |
| NC(=S)NNC1CCCCC1 | 67.3% (inactive) |
| Cc1nc2ncccc2nc1Nc1ccc(S(=O)(=O)Nc2ccccn2)cc1 | 100% (inactive) |

| SMILES | growth |
| --- | --- |
| COc1ccc(-c2ccc(NC(=O)Nc3cccc(C(F)(F)F)c3)c(C)n2)cc1 | 49.7% (inactive) |
| OCC(O)c1nc2ccc3[nH]ncc3c2c2c1CCCC2 (stereo unspecified) | -16.9% (active) |
| N#Cc1c(-c2ccc(O)cc2)c2c(N)nn(-c3ccccc3)c2[nH]c1=O | 102% (inactive) |
| Cn1c([N+](=O)[O-])cnc1/C=C1\Oc2ccc(Cl)cc2C1=O | -2.57% (active) |
| COc1ccc(-c2nc(NN)c3c(C)nn(-c4ccc(F)cc4)c3n2)cc1 | 0.613% (active) |
| CCN(CC)CCNC(=O)c1ccc(NCN2C(=O)NC(c3ccccc3)(c3ccccc3)C2=O)cc1 | 107% (inactive) and 105% (inactive) |
| CNc1cc(-c2cccc(OC(F)(F)F)c2)nc2ccc(N3CCCC3)cc12 | -43% (active) and -44.1% (active) and 1.92% (active) |
| O=C(O)CCCN1C(=O)/C(=C/C(Cl)=C/c2ccccc2)SC1=S | 7.56% (active) |
| O=C1C(Cl)=C(Nc2ccc3cn[nH]c3c2)C(=O)c2ccccc21 | -69.2% (active) |
| O=C1Nc2ccccc2[C@]12CC(c1ccccc1)=NN2 | -15.8% (active) |
| C=CCSc1nnc(NC(=O)CCl)s1 | 91.5% (inactive) |
| COc1cccc(-c2nn(-c3ccccc3)cc2-c2ccnc(NCCCNC(=O)Nc3ccc(Cl)c(Cl)c3)c2)c1 | 16.8% (inactive) |
| O=C(O)CNS(=O)(=O)c1ccc(OCCOc2ccc(S(=O)(=O)NCC(=O)O)cc2)cc1 | 98.7% (inactive) |
| Cc1[nH]c2ccc(F)cc2c1CCNC(=O)C1CCN(C(=O)c2ccccc2)CC1 | 102% [25 µM] (inactive) |
| N#CC1c2ccccc2C=CN1C(=O)CCCl (stereo unspecified) | 65.5% (inactive) |
| O=c1cc(-c2ccccc2)oc2c(O)c(O)ccc12 | 59.4% (inactive) |
| O=C(Nc1ccc(Oc2ccc(Nc3nc4ccccc4s3)cc2)cc1)Nc1ccc(Cl)c(Cl)c1 | 21.1% (inactive) |
| CCOc1ccc(N(C)c2ccc(/C=C/C3=[N+](C)c4ccccc4C3(C)C)cc2)cc1 | -43.5% (active) |
| Cc1oc2c(C(=O)N/N=C\c3ccc(O)cc3O)c[nH]c2c1C | -9.06% (active) |
| NS(=O)(=O)c1ccc(CCNC(=O)/C=C/c2ccc(Cl)cc2)cc1 | 89.1% (inactive) |
